Active and inactive are the calls of the source. How the calls were made is not given here.

This test deals with Pantothenate synthetase (Mycobacterium tuberculosis (strain ATCC 25618 / H37Rv)) (UniProt P9WIL5). In words: Coupled enzyme confirmation of inhibitors against recombinant Mtb PanC (AID 375).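 Further: 0% = full reaction with vehicle and 100% = no enzyme background.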 To be noted: coupled enzyme assay; at 10 µM, hits give high values.
Sequence of Pantothenate synthetase (Mycobacterium tuberculosis (strain ATCC 25618 / H37Rv)) (P9WIL5 whole entry, looked up): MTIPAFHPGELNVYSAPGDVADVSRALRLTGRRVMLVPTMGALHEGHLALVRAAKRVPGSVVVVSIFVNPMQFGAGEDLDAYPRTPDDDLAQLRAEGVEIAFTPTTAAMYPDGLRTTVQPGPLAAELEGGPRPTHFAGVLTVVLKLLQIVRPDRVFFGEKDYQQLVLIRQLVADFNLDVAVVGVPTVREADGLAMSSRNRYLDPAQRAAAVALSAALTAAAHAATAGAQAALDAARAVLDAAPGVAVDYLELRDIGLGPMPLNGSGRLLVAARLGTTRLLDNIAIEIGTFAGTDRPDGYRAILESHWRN
With `CCCCN(CCCC)CCCOC(=O)c1ccc(N)cc1`, the inhibition (in general, the relative decrease from the control value, in per cent) was 0% (inactive).

In the case of `O=C(CSc1nnc(C2CC2)n1Cc1ccccc1)c1ccc(S(=O)(=O)N2CCOCC2)cc1`, the inhibition is 0% (inactive).

With `COc1cccc(-c2nc(CSCC(=O)N3CCc4ccccc43)c(C)o2)c1`, the inhibition was 0% (inactive).

As to `[O-][n+]1onc2c1CCc1nnc(-c3ccccc3)cc1-2`, the inhibition is 0% (inactive).

For `CC(=O)Nc1ccc(S(=O)(=O)N(C2=NCC(C)S2)c2ccccc2)cc1` (configuration not stated), the inhibition is 0% (inactive).

As to `O=c1c(O)c(-c2ccc(O)cc2O)oc2cc(O)cc(O)c12`, the inhibition was 9% (inactive).

`COc1ccccc1OCC(=O)Nc1ccc(S(=O)(=O)Nc2nc(C)cc(C)n2)cc1`: the inhibition was 1% (inactive).

As to `CC(=O)Nc1ccc(NC(=O)c2ccccc2N(C)S(C)(=O)=O)cc1`, the inhibition is 2% (inactive).

As for `CCCCn1c(NCCC)nc2c1c(=O)[nH]c(=O)n2C`, the inhibition is 0% (inactive).

On to `O=c1c2cc(N3CCOCC3)ccc2[nH]c(=S)n1CCCN1CCCCC1`, for which the inhibition is 1% (inactive).

For `CN(Cc1ccc(-n2cccn2)cc1)C(=O)c1cnn2c1NC(c1ccco1)CC2C(F)(F)F` (configuration not stated), the inhibition is 0% (inactive).

As to `Cc1cnc(C(=O)NCCc2ccc(S(=O)(=O)NC(=O)NC3CCCCC3)cc2)cn1`, the inhibition was 5% (inactive).

Consider `CN1CCc2nc(SCCOc3ccccc3)c(C#N)cc2C1`, for which the inhibition is 0% (inactive).

As to `Cn1c(=O)c2c(nc3sccn32)n(C)c1=O`, the inhibition was 0% (inactive).

For the compound `CCn1c2ccccc2c2cc(N)ccc21`, the inhibition is 0% (inactive).

In the case of `CC(C)N(C(=O)N1CCC(c2nc(-c3ccncc3)no2)CC1)C(C)C`, the inhibition is 0% (inactive).

With `Cc1ccc(C)c(NS(=O)(=O)c2ccc(NC(=O)c3ccco3)cc2)c1`, the inhibition is 0% (inactive).

With `Cc1noc(C)c1S(=O)(=O)N1CCN(Cc2ccc3c(c2)OCO3)CC1`, the inhibition was 0% (inactive).

For `CCOC(=O)N1CCC(NC(=O)Cn2c3c(c(-c4ccccc4Cl)cc2=O)CCC3)CC1`, the inhibition is 0% (inactive).

For the compound `CC1=C(C(=O)Nc2ccccc2C)C(c2ccc(C)o2)N2C(=O)CSC2=N1` (configuration not stated), the inhibition is 0% (inactive).

Consider `Cc1ccc(N2CC(C(=O)Nc3nnc(C)s3)CC2=O)cc1` (configuration not stated), for which the inhibition is 6% (inactive).

As for `CCC(=NC(C)c1ccccc1)c1c(O)n(C)c(=O)n(C)c1=O` (configuration not stated), the inhibition was 0% (inactive).

The values above are taken from PubChem BioAssay.
